From the supplement of paper PMC5662767
Where a name gives a salt, the structure may show the parent alone.

Tested on: Drosophila S2 cl14 SmoIP sensor cells
Assay: normalized SmoIP GFP fluorescence (untreated unstimulated = 0%, untreated Hh-stimulated = 100%); higher = more Smo activation sensor fluorescence
Conditions: compound concentration: 2 uM, 24 h
[1] = stimulation: Hh conditioned medium (+Hh)
[2] = stimulation: mock conditioned medium (-Hh)
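Also: flow cytometry read-out as median GFP intensity of gated cells, compounds added 30 min before Hh-conditioned or mock medium, mock-treated cells serving as unstimulated baseline.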

SMILES	normalized SmoIP GFP fluorescence [1] [%]	normalized SmoIP GFP fluorescence [2] [%]
O=C(CCCCCCC(=O)Nc1ccccc1)NO [Vorinostat-(SAHA)]	89.9	37.6
O=C(NCCCNc1nc(Nc2cccc(NC(=O)N3CCCC3)c2)ncc1I)c1cccs1	257	78.4
Nc1cc(C(F)(F)F)c(-c2cc(N3CCOCC3)nc(N3CCOCC3)n2)cn1	68	-8.9
CN(C)Cc1c(C(=O)NCCOc2ccc(C(=O)NO)cc2)oc2ccccc12	211	35.2
COc1ccc(C(=O)Nc2sc3c(c2C(N)=O)CCCC3)cc1OC	128	-9.85
Cc1cc(Cl)ccc1OCCCC(=O)NO [Droxinostat]	95.2	-5.76
CN1CCC(CNc2ccc3ncc(-c4cccc(OC(F)(F)F)c4)n3n2)CC1	122	5.38
CC(C)n1nc(-c2cc3cc(O)ccc3[nH]2)c2c(N)ncnc21	117	-12.7
CC[C@H](C)C(=O)O[C@@H]1C[C@@H](C)C=C2C=C[C@H](C)[C@@H](CC[C@@H]3C[C@@H](O)CC(=O)O3)[C@H]21 [lovastatin-mevacor]	123	-14.7
COc1cc2nc(N3CCN(C(=O)C4COc5ccccc5O4)CC3)nc(N)c2cc1OC (stereo not drawn) [Doxazosin-mesylate]	105	8.14
Cc1ccc(S(=O)(=O)c2ccc([N+](=O)[O-])o2)cc1	144	21.3
CCc1cc2c(cc1CC)CC(NC[C@H](O)c1ccc(O)c3[nH]c(=O)ccc13)C2 [indacaterol-maleate]	107	-2.82
O=C(/C=C\n1cnc(-c2cc(C(F)(F)F)cc(C(F)(F)F)c2)n1)N1CC(F)(F)C1	118	-0.264
CCCCNc1ccc(C(=O)OCCN(C)C)cc1 [tetracaine-hydrochloride-pontocaine]	117	-6.34
O=C(c1ccc(OCCN2CCCCC2)cc1)c1c(-c2ccc(O)cc2)sc2cc(O)ccc12 [Evista]	118	6.52
COC(=O)C1=C(C#N)NC(C)=C(C(=O)OC(C)C)C1c1cccc([N+](=O)[O-])c1 (stereo not drawn) [nilvadipine-arc029]	110	-17
CC(C)NCC(O)COc1ccc(COCCOC(C)C)cc1 (stereo not drawn) [Bisoprolol-Fumarate]	103	8.79
CCC(C)(Oc1ccc(C2(c3ccc(OC(C)(CC)C(=O)O)cc3)CCCCC2)cc1)C(=O)O (stereo not drawn) [clinofibrate]	131	-14.5
CN1CCN(C(=O)c2cc3cc(Cl)ccc3[nH]2)CC1	101	-2.71
Cc1ccc(N(CC2=NCCN2)c2cccc(O)c2)cc1 [phentolamine-mesilate]	128	-15.3
CC(C)(O)CC(=O)NCCn1ccc2ncnc(Nc3ccc(Oc4cccc(C(F)(F)F)c4)c(Cl)c3)c21	116	3.66
CCS(=O)(=O)Nc1ccc2c(c1)/C(=C(/Nc1ccc(CN3CCCCC3)cc1)c1ccccc1)C(=O)N2 [Hesperadin]	94.8	12.7
c1cncc(CN2CCC(n3ncc4c(N5CCOCC5)nc(-c5ccc6[nH]ccc6c5)nc43)CC2)c1	104	-4.53
CC(C)(C)c1cc(NC(=O)Nc2ccc(-c3cn4c(n3)sc3cc(OCCN5CCOCC5)ccc34)cc2)no1	110	8.79
CNCc1cc(-c2ccccc2F)n(S(=O)(=O)c2cccnc2)c1	126	-15.1

SMILES	normalized SmoIP GFP fluorescence [1] [%]	normalized SmoIP GFP fluorescence [2] [%]
C=CC(=O)Nc1cccc(Oc2nc(Nc3ccc(N4CCN(C)CC4)cc3OC)ncc2Cl)c1	96.5	19.1
CCOC(=O)[C@H](CCc1ccccc1)N[C@H]1CS[C@H](c2cccs2)CN(CC(=O)O)C1=O [temocapril-hcl]	111	0.785
O=C(c1ccc(F)cc1)N1CCC[C@H](c2nc(-c3ccc(F)cc3)no2)C1	156	-7.78
CCCCOc1ccc(C(=O)Nc2ccc(F)cc2F)cc1	99.9	-2.08
CC(=O)O[C@]1(C(C)=O)CC[C@H]2[C@@H]3C=C(Cl)C4=CC(=O)[C@@H]5C[C@@H]5[C@]4(C)[C@H]3CC[C@@]21C [cyproterone-acetate]	142	-6.79
CCc1ccc(OCc2ccccc2C(=O)Nc2ccc3nc(C)cc(N)c3c2)cc1	164	14.4
C[C@H](Cn1cnc2c(N)ncnc21)OCP(=O)(O)O [Tenofovir]	104	-4.47
CCOC(=O)C1=C(N)Oc2ccc(Br)cc2C1C(C#N)C(=O)OCC (stereo not drawn)	97.9	1.03
Nc1nc(N)nc(-c2cc(Cl)ccc2Cl)n1 [Irsogladine-maleate]	140	-3.9
Cc1ccc(C(=O)N(CCCN)[C@@H](c2oc3cc(Cl)ccc3c(=O)c2Cc2ccccc2)C(C)C)cc1	141	2.05
CCn1c(-c2nonc2N)nc2c(C#CC(C)(C)O)ncc(OC[C@H]3CCCNC3)c21	98.8	-8.56
CNC[C@H](O)c1cccc(O)c1 [Phenylephrine-hydrochloride]	108	-14.9
CN(C)CCCCC(=O)Nc1ccc(NC(=S)NC(=O)c2ccc(C(C)(C)C)cc2)cc1 [tenovin-6]	112	3.49
O=C(COc1ccc(Cl)cc1)NC1CCC(NC(=O)COc2ccc(Cl)cc2)CC1 (stereo not drawn) [isrib-trans-isomer]	109	7.06
NCCCCCNCC12CC3CC(CC(C3)C1)C2 [iem-1754-dihydrobromide]	102	-2.31
CC(C)(C)C#Cc1cc(N(C(=O)[C@H]2CC[C@H](C)CC2)[C@H]2CC[C@H](O)CC2)c(C(=O)O)s1	118	10.4
CCN(CC)C(=O)/C(C#N)=C/c1cc(O)c(O)c([N+](=O)[O-])c1 [entacapone]	106	-3.05
CCN(CC)CCCCNc1ncc2cc(-c3cc(OC)cc(OC)c3)c(NC(=O)NC(C)(C)C)nc2n1	123	8.79
Cc1cc(Nc2nc(N[C@@H](C)c3ccc(F)cc3)c(C#N)cc2F)n[nH]1	109	-9.04
O=c1ncccn1[C@@H]1O[C@H](CO)[C@@H](O)[C@H]1O [zebularine]	108	-3.16
O=C(O)CCCN1CCC(O[C@@H](c2ccc(Cl)cc2)c2ccccn2)CC1 [bepotastine-besilate]	103	-2.31
COc1cc2c(cc1OC)CC(=O)N(CCCN(C)C[C@@H]1Cc3cc(OC)c(OC)cc31)CC2 [ivabradine-hcl-procoralan]	111	-11.2
Cc1cnc(NC(=O)Nc2cc(Br)c(C)cc2OC[C@@H]2CNCCO2)cn1	112	-14.5
COc1cc(NC(=O)c2ccc(-c3ccc(Cl)cc3)o2)cc(OC)c1	115	-1.97
CCOc1nc2cccc(C(=O)O)c2n1Cc1ccc(-c2ccccc2-c2noc(=O)[nH]2)cc1 [azilsartan-tak-536]	104	-4.7

SMILES	normalized SmoIP GFP fluorescence [1] [%]	normalized SmoIP GFP fluorescence [2] [%]
NC(=O)C(c1ccccc1)(c1ccccc1)[C@@H]1CCN(CCc2ccc3c(c2)CCO3)C1 [darifenacin-hydrobromide]	116	0.0767
OC[C@@H](O)CN1CCN(c2ccccc2)CC1 [levodropropizine]	94.5	-2.93
Cn1cc(/C=C2\C(=O)Nc3cccnc32)c2ccccc21	158	60.2
c1ccc2c(CCNc3ccc(Nc4ccncc4)cc3)c[nH]c2c1	106	10.7
Cn1c(=O)c(F)c(Nc2ccc(I)cc2F)c2c(=O)n(C[C@@H](O)CO)cnc21	262	47.8
O=C(O)c1cc2cccc([N+](=O)[O-])c2[nH]1	136	24.3
NC1(c2ccc(-c3nc4ccn5c(=O)[nH]nc5c4cc3-c3ccccc3)cc2)CCC1	102	16.8
COc1ccc(CNCc2cccc3ccccc23)cc1	111	-2.82
COc1ncc(-c2ccc3nccc(-c4ccnnc4)c3c2)cc1NS(=O)(=O)c1ccc(F)cc1F	57.4	-10.6
Cc1c(C(=O)NN2CCCCC2)nn(-c2ccc(Cl)cc2Cl)c1-c1ccc(Cl)cc1	107	2.46
CC(=O)NS(=O)(=O)c1ccc(N)cc1 [sulfacetamide-sodium]	103	-5.72
COc1cc2ncnc(Sc3nnc(C)s3)c2cc1OC [sklb1002]	107	-0.491
Cc1cc(C(C)Nc2ccccc2)c2nc(N3CCOCC3)cc(=O)n2c1 (stereo not drawn)	126	-0.265
C[C@@H]1COC(Nc2ccc3ncnc(Nc4ccc(OCc5nccs5)c(Cl)c4)c3c2)=N1	108	-17.2
COC(=O)C1=C(C)NC(C)=C(C(=O)OC2CCCN(Cc3ccccc3)C2)C1c1cccc([N+](=O)[O-])c1 (stereo not drawn) [benidipine-hydrochloride]	89.9	-3.9
Fc1cc(-c2cccc3ncc(-c4cnn(C5CCNCC5)c4)nc23)cc(F)c1CN1CCOCC1	145	-4.08
COc1cc([C@@H]2c3cc4c(cc3[C@@H](O[C@@H]3O[C@@H]5CO[C@@H](C)O[C@H]5[C@H](O)[C@H]3O)[C@H]3COC(=O)[C@H]23)OCO4)cc(OC)c1OP(=O)(O)O [Etopophos]	178	28.7
CC(C)C1CCC(C(=O)N[C@H](Cc2ccccc2)C(=O)O)CC1 (stereo partly drawn) [Nateglinide(Starlix)]	110	-4.71
CCCCOc1ccc(CC(=O)NO)cc1 [bufexamac]	98.6	-3.05
Cc1cc(F)c(Nc2ncnc3cc(OCc4ccccc4)ccc23)cc1O	104	-3.39
Cn1cncc1[C@@](N)(c1ccc(Cl)cc1)c1ccc2c(c1)c(-c1cccc(Cl)c1)cc(=O)n2C	141	43.9
CN[C@H]1CC[C@@H](c2ccc(Cl)c(Cl)c2)c2ccccc21 [sertraline-hcl]	108	2.46
C/C(=C\C(=O)Nc1ccccc1C(=O)O)c1ccc2ccccc2c1	109	-2.42
CCCCNC(=O)NS(=O)(=O)c1ccc(C)cc1 [tolbutamide]	108	-16.8
